Screens as filed in PubChem BioAssay.
Most compounds without a hit are left out; they make up all but 4% or so of the library.
Caspase-7 inhib – caspase-7 (human) inhibition, allosteric or competitive. recombinant caspase-7, Ac-DEVD-AFC fluorescence rate. Potency, µM (series often up to 57.5 µM), for inactives: at the top dose activity change, negative = inhibition, usual class: inhibitors. P55210. AID 889. hit rate 0.02% among 75,000; active = well fitted inhibition curve with a large enough effect in the main read-out, with a control signal flat, not every such curve was filed as active; inconclusive = small, poorly fitted or top-dose-only effect, or a change in a side signal; also: % of control where 0% means no effect
Luciferase inh – blocks Photinus pyralis firefly luciferase activity; hit rate 2.2% among 72,000; Potency, µM (highest dose often 57.1 µM), for inactives: at the top dose activity change, negative = inhibition, hits mostly inhibitors; purified firefly luciferase, luminescence, 8 min; P08659; AID 411; also: % is scaled to controls: 0 for no effect and ±100 for the full control effect; nearly all actives have a fitted effect of over 40% in size
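Substrate buffer containing 10 uM ATP (pH 7.2 imidazole, Mg2+, KCl, detergent, BSA) is dispensed, compound pinned in, then luciferase/luciferin detector mix added. After 8 min at ambient temperature, light output is measured.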
Tau fil binding – binds recombinant human tau filaments; AID 596; recombinant tau filaments, thioflavin S fluorescence, 15 h; filaments grown with octadecylsulfate alongside compound; Potency, µM (highest dose often 57.1 µM), without a hit: at the top dose activity change, negative = inhibition; P10636; hit rate 2% among 71,000;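 also: % is scaled to controls: 0 for no effect and ±100 for the full control effect; actives lower thioflavin S fluorescence by blocking filaments or displacing dye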
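Recombinant tau protein (human, 1 uM final) plus 30 uM ODS in HEPES pH 7.4 with NaCl, DTT and thioflavine S. Compound present from the start; fluorescence at 510 nm after 15 h, 37 C.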
Casp1 inh – allosteric or competitive inhibitors of human caspase-1 | P29466 | Caspase-1 enzyme, Ac-WEHD-AFC fluorogenic rate | Potency, µM (series often up to 57.5 µM), inactives show at the highest dose activity change, negative = inhibition, hits mostly inhibitors | hit rate 0.03% among 75,000;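 also: plate controls were vehicle for no effect and no substrate for full effect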
Bst PK mod – pyruvate kinase (B. stearothermophilus) modulation; AID 361; purified pyruvate kinase, luminescence ATP production; ribose 5-phosphate activator present at AC10; Potency, µM; hit rate 1.2% among 51,000; in the data active = potency below about 11 µM; inconclusive = mostly about 12 µM to 25 µM;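 the screen sought inhibitors and activators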;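 also: scaled between full activation by ribose 5 phosphate and full inhibition by luteolin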
* = called active by the depositor; i = inactive; ? = inconclusive; nt = no result given; [ ] = remark or other dose. Unless noted, calls follow the shape of the dose curve; as a rule, active = well fitted curve in the direction sought with a large enough effect; inconclusive = small, poorly fitted or top-dose-only effect, or another doubt; inactive = no such curve, though single readings can be large; an effect the other way counts as inactive or inconclusive. Potency is read from the fitted curve at half-maximal effect.

SMILES	Caspase-7 inhib	Luciferase inh	Tau fil binding	Casp1 inh	Bst PK mod
Clc1ccc2c(NC3CCC(N4CCCCC4)CC3)ccnc2c1 (centres undefined)	-0.4%[11.5 µM]	2.0%[11.4 µM]	125.6%[11.4 µM]	0.9%[11.5 µM]	nt
CN(C)c1ncc2nc(-c3cccs3)c(=O)n(-c3ccccc3)c2n1	?	1.0%[11.4 µM]	i	nt	nt
CN(C)S(=O)(=O)c1ccc(C(=O)Nc2ccc(OCC(=O)N3CCOCC3)cc2)cc1	1.0%	15.8µM*	-0.9%	-1.2%	nt
COC(=O)c1sc(NC(=O)c2cc3c(s2)CCCC3)nc1C	-0.6%	1.6%	-4.5%	-0.5%	>57
N=C1C(c2ccc(Br)cc2)=C(O)C2CCc3ccccc3N12 (centres undefined)	6.0%	-1.2%	-3.8%	-0.8%	3*
CN1CC[C@@]2(CCN3CCc4c(oc5ccccc45)[C@@H]3C2)N(C)C1=O	0.1%	-0.7%	5.2%	1.4%	nt
CC(C)c1ccc2c(c1)CC[C@@H]1[C@@](C)(CN)CCC[C@]21C	0.5%	nt	nt	1.7%	nt
CN(C)C(=O)c1ccc(-c2cc(Nc3ccccc3)ncn2)cc1	-4.0%	-1.3%[2.29 µM]	1.2%	-2.9%	nt
OCCCCNc1cccc2ccccc12	-2.0%	-4.5%	25.1µM*	-4.5%	>57
CCOC(=O)c1[nH]c2ccc(C)cc2c1NC(=O)CN1CCCCC1	0.4%	-3.0%	-2.5%	-1.0%	>57
CCOC(=O)OCC1OC(c2ccccc2)C=CC1Oc1ccc2oc(=O)cc(C)c2c1 (centres undefined)	-1.5%[11.5 µM]	nt	nt	-5.5%[11.5 µM]	nt
CCN1CCc2nc(NC(=O)c3ccc4c(c3)OCCO4)sc2C1	?	15.8µM*	101.6%	nt	nt
COc1ccc(OC)c2[nH]c(=O)c(CCNC(=O)C(C)C)cc12	0.4%	-0.1%	-4.9%	-2.0%	nt
COc1ccc(Cc2nn3c(Cn4nnc5ccccc54)nnc3s2)cc1	-5.3%	15.8µM*	-7.8%	-3.3%	nt
COc1ccccc1N1CSC2=C(C#N)C(c3ccc(SC)cc3)CC(=O)N2C1 (centres undefined)	-16.0%	-24.2%	25.1µM*	0.4%	nt
O=C(Nc1cccc2cccnc12)c1cccnc1	-0.2%	-1.4%	-3.3%	-1.0%	9.75*
CCCC(=O)Nc1cccc(-c2nc3cc(C)c(C)cc3o2)c1	-0.6%	7.94µM*	i[11.4 µM]	-1.9%	nt
COC(=O)C(C#N)c1nc2ccccc2nc1N1CCCC1 (centres undefined)	-27.9%	1.0%	15.8µM*	?	>57
Cc1c2cc[n+](CCN3CCCCC3)cc2c(C)c2c1[nH]c1ccc(O)cc12	-2.8%[11.5 µM]	3.8%[11.4 µM]	3.98µM*	-0.4%[11.5 µM]	nt
Cc1ccc(C(=O)COC(=O)c2cnccn2)cc1	-0.2%	?	1.5%	0.5%	nt
O=C(Nc1cccc(-c2nc3cc(Cl)ccc3o2)c1)C1CCCO1 (centres undefined)	-2.9%	-10.9%	34.6%	-1.9%	i
COc1ccccc1NC=C1C(=O)OC(C)(C)OC1=O	0.3%	15.8µM*	1.9%	0.9%	nt
O=C(Nc1ccc(N2CCN(C(=O)c3ccc(Cl)cc3)CC2)cc1)c1ccc(Br)o1	-6.8%	0.6%	25.1µM*	-3.7%	?
O=C(COC(=O)c1ccccn1)c1ccc(Br)cc1	-0.1%	10µM*	0.4%[11.4 µM]	-1.4%	nt
CN1C(=O)CSc2ccc(NC(=O)N3CCc4ccccc43)cc21	-2.2%	12.6µM*	-26.5%	-0.8%	8.22*
SMILES	Caspase-7 inhib	Luciferase inh	Tau fil binding	Casp1 inh	Bst PK mod
C[C@@]12C=CC(=O)C=C1CCC1C3CC(O)[C@@](O)(C(=O)CO)[C@]3(C)CC(O)[C@]12F (some centres undefined)	-1.2%	nt	nt	-14.0%	nt
COc1ccc(C(=O)Nc2ccc(-c3cn4ccsc4n3)cc2)cc1S(=O)(=O)N1CCOCC1	-1.1%	-3.1%	58.6%	0.4%	>57
Cc1ccc2[nH]c3c(c2c1)CCc1cn[nH]c1-3	-18.6%	-6.4%	7.94µM*	-8.5%	8.75*
Cc1cc(O)c(-c2n[nH]c3c2C(c2cccc(O)c2)N(Cc2cccnc2)C3=O)cc1Cl (centres undefined)	31.6µM*	-2.1%	214.5%	-2.1%	>57
CN1CCN(c2ncc3nc(-c4ccccc4)c(=O)n(CCc4ccccc4)c3n2)CC1	?	0.2%[11.4 µM]	2.8%	nt	nt
CN(Cc1cc(Br)cc(Br)c1N)C1CCCCC1	-1.0%	nt	nt	0.6%	nt
CC1N(C)c2cc(NC(=O)c3ccco3)ccc2C1(C)C (centres undefined)	-1.7%	15.8µM*	20µM*	-0.7%	nt
CCc1ccc(OCc2nc(-c3ccccn3)no2)c(Br)c1	-3.2%	12.6µM*	89.5%	-2.1%	?
CS(=O)c1ccc(-c2nc(-c3ccc(F)cc3)c(-c3ccncc3)[nH]2)cc1 (centres undefined)	-0.2%	0.7%	?	-2.1%	nt
COc1ccc(Cl)cc1C(=O)Nc1ccc(NC(=O)c2ccco2)cc1	-2.1%	1.6%	183.6%	-1.9%	nt
CC1Cc2ccccc2N1C(=O)c1ccc2c(c1)nnn2C (centres undefined)	-0.4%	2.6%	-10.7%	-0.8%	>57
